# Shown are actives, neighbours in structure and some others; about 2.5% of the full set was active somewhere.
# Cruzain noTriton: blocks cruzain activity in detergent-free assay. actives 2.3% (n = 200,000). P25779. Potency, µM, inactives show max response, negative = inhibition, hits mostly inhibitors. purified cruzain, Z-FR-AMC fluorescence, no detergent;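 also: plate controls were enzyme without inhibitor for no effect and buffer without enzyme for full effect; nearly all actives have a fitted effect of over 40% in size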
# Target sequence (P25779 123-467 limits assumed): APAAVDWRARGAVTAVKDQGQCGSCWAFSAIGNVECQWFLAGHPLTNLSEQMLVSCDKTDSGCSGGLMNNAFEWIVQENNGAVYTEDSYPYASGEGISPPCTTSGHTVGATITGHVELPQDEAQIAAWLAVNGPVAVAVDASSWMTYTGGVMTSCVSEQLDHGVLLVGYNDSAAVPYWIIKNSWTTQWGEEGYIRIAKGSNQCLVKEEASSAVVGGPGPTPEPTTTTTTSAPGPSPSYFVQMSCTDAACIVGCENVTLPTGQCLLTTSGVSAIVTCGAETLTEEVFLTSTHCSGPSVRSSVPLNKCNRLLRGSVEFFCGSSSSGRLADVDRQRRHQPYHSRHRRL
#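 Detergent-free condition (0.00005% Triton X-100) in acetate buffer pH 5.5 with DTT. 1.5 nM enzyme and compound were pre-mixed 15 min, then 2 uM Z-FR-AMC substrate added; reaction progress from fluorescence change between first and third reads (60 s).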
# Cruzain Triton: blocks cruzain activity in presence of Triton detergent; actives 0.43% (n = 200,000); Potency, µM, without a hit: max response, negative = inhibition, hits mostly inhibitors; AID 1478; purified cruzain, Z-FR-AMC fluorescence, 0.01% Triton; P25779;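 also: plate controls were neutral wells for no effect and buffer without enzyme for full effect; nearly all actives have a fitted effect of over 40% in size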
#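 Cysteine protease activity tested under reducing, mildly acidic conditions (100 mM sodium acetate pH 5.5, 5 mM DTT) plus 0.01% Triton X-100. Cruzain 1.5 nM; substrate Z-FR-AMC 2 uM; 15 min compound preincubation at room temperature.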
# Papain inh: papain (Carica papaya) inhibition counter-screen; Potency, µM, for the others: max response, negative = inhibition, actives largely listed as inhibitors; shares compounds with Cruzain Triton; purified papain, Z-FR-AMC fluorescence cleavage; actives 41% (n = 410); AID 2161;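 also: 0% = no-compound wells and -100% = no-enzyme wells; nearly all actives have a fitted effect of over 35% in size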
# Target sequence (P00784 whole entry, looked up): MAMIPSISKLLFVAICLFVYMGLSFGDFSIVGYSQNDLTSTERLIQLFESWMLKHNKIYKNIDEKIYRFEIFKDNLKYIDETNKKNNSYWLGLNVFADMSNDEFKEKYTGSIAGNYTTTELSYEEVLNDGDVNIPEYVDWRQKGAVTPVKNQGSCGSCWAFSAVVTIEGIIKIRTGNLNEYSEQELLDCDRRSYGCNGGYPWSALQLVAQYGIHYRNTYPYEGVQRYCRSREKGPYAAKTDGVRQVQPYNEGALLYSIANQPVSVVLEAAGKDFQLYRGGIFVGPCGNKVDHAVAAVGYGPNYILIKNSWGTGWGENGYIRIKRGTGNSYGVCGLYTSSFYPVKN
# Active calls of the source: *; u = inconclusive; x = not tested or not shown. Calls follow the shape of the dose curve; as a rule, active = well fitted curve in the direction sought with a large enough effect; inconclusive = small, poorly fitted or top-dose-only effect, or another doubt; inactive = no such curve, though single readings can be large; an effect the other way counts as inactive or inconclusive. Potency is read from the fitted curve at half-maximal effect.
SMILES,Cruzain noTriton,Cruzain Triton,Papain inh
O=C(NCCO)c1ccc2nc(-c3ccco3)c(-c3ccco3)nc2c1,12.6µM*,12.6µM*,31.6µM*
Cc1ccc(C)c(CN2C(=O)c3ccccc3S(=O)c3ccc(C(=O)NCc4ccccc4)cc32)c1 (centres undefined),u,-0.4%,x
Cc1ccc(S(=O)(=O)Nc2cccc3cccnc23)cc1,12.8%,-0.1%,x
COc1cc(C(=O)COC(=O)CNC(=O)C2CCCCC2)cc(OC)c1OC,2.51µM*,2.24µM*,-27.7%
Clc1ccccc1CN1CCN(c2ccccc2Cl)CC1,7.9%,-2.5%,x
COc1ccc(-c2nc3sc(CCNC(=O)C(=O)Nc4cc(C)cc(C)c4)c(C)n3n2)cc1,-5.2%,-0.8%,x
Cc1cc(C)nc(/N=C(/NC(=O)Nc2ccc(Cl)c(Cl)c2)Nc2cccc(Cl)c2)n1,7.94µM*,0.0%,x
Cc1cccc(-c2nc3scc(CCNC(=O)c4ccccc4Cl)n3n2)c1,4.0%,-7.3%,x
CCCOc1ccc(C(=O)Nc2nc(C)c(Cc3ccc4c(c3)OCO4)s2)cc1,-26.9%,-1.4%,x
COc1ccc(N=Cc2nc(-c3ccccc3)oc2OC(=O)c2ccccc2)cc1,15.8µM*,10µM*,-24.2%
O=c1c2cc3c(cc2nc2sc(Nc4ccc(F)c(Cl)c4)nn12)OCO3,0.9%,1.8%,x
CN(CCOc1ccc(-c2ccn(S(=O)(=O)c3c(Cl)cccc3Cl)n2)cc1)c1ccccn1,u,6.4%,x
O=C(NCCCc1nc2ccccc2n1CCCCOc1ccccc1)C1CCCCC1,x,x,5.0%
CCOc1ccccc1NC(=O)N1CCc2c(sc(C)c2CC)C1c1ccccc1 (centres undefined),u,-2.3%,x
CCCCC(=O)Nc1ccc(NC(=O)c2ccc([N+](=O)[O-])cc2)cc1OC,-2.7%,-1.3%,x
CCC(=O)Nc1cccc(NC(=O)c2ccc(C)c([N+](=O)[O-])c2)c1,-1.4%,-7.7%,x
O=C(O)CSc1nnc2c3ccccc3c3ccccc3c2n1,-5.8%,-3.2%,x
CCOC(=O)C1CCCN(C(=O)c2ccc3c(c2)N(Cc2ccccc2)C(=O)c2ccccc2S3(=O)=O)C1 (centres undefined),u,0.6%,x
CCOC(=O)N1CCN(C(=O)Cc2ccc(Cl)cc2)CC1,-1.5%,7.0%,x
CC1(C)N=C(N)NC(Nc2cccc(Br)c2)=N1,5.7%,-1.0%,x
CCC1CCCCN1C(=O)Cn1c(=O)n(CC2CCC(C(=O)NC)CC2)c(=O)c2sccc21 (centres undefined),1.7%,-1.4%,x
CCOC(=O)Cn1c(=O)cc(C)c2c(C)nn(-c3cccc(F)c3)c21,-5.8%,-1.1%,x
O=C(Nc1ccc(-n2nncc2-c2ccccc2)cc1)c1ccccc1,x,x,4.8%
Cc1ccc(CN(Cc2cc3cc4c(cc3[nH]c2=O)OCCO4)Cc2nnnn2Cc2ccco2)cc1,11.5%,20µM*,-26.3%
Cc1ccc(N2CCN(c3nc4ccc(C)cc4n4nnnc34)CC2)c(C)c1,-18.1%,1.0%,x
SMILES,Cruzain noTriton,Cruzain Triton,Papain inh
NNC(=O)Cn1c(SCc2ccccc2)nc2ccccc21,-1.4%,2.8%,2.7%
Cc1ccc(C)c(NC(=O)Cc2coc3cc(C)cc(C)c23)c1,-21.1%,-1.9%,x
CN1CCN(c2ncc3ncc(=O)n(-c4ccccc4)c3n2)CC1,20µM*,u,14.1µM*
Cc1ccc2c(nc3s/c(=C/c4cccs4)c(=O)n32)c1C,15.8µM*,-1.6%,x
CN(C)c1ncc2nc(CCc3ccccc3)c(=O)n(Cc3ccc(F)cc3)c2n1,3.1%,-1.4%,x
Cc1csc(SCC(=O)c2cc(C)n(Cc3cccs3)c2C)n1,7.1%,-2.9%,x
COc1ccc(-c2c(C#N)c(SCC(=O)Nc3cccc(Cl)c3)nc(C)c2C(=O)Nc2ccccc2)cc1OC,u,-11.1%,x
O=C1CCC=C1C(O)c1ccccc1 (centres undefined),-17.8%,4.0%,x
O=C(Nc1ccc(OC(F)(F)F)cc1)C(Cc1ccccc1)NS(=O)(=O)c1cccc2nsnc12 (centres undefined),7.2%,-3.9%,x
Cc1csc(N/N=C/c2ccc(O)c([N+](=O)[O-])c2)n1,7.94µM*,7.08µM*,-46.9%
CNc1oc(Cc2ccccc2)nc1S(=O)(=O)c1ccccc1,3.16µM*,3.16µM*,28.2µM*
O=C(O)CCC(=O)c1cccc2ccccc12,-8.8%,-1.9%,x
CCn1nc(C)c2c(-c3ccccc3)cc(=O)n(C(C)C(=O)NCc3cccc(OC)c3)c21 (centres undefined),u,-9.2%,x
COc1ccc(-c2nn3c(-c4cc(C)[nH]n4)nnc3s2)cc1,x,x,7.5%
CCOC(=O)C1CCN(C(c2cccc(F)c2)c2c(O)cc(C)n(CCOC)c2=O)CC1 (centres undefined),8.0%,3.1%,x
O=C(c1ccccc1)[C@@H]1O[C@H]1c1ccc(-c2ccccc2)cc1,-0.4%,-0.6%,x
O=C(NCCc1nc2ccccc2n1CCCOc1ccc(Cl)cc1)C1CCCCC1,15.9%,2µM*,28.2µM*
O=C(CSc1nc(=O)n(Cc2ccncc2)c2c1CCC2)Nc1ccccc1,4.0%,3.6%,x
O=C(O)[C@H]1C[C@@H](CP(=O)(O)O)CCN1,6.3%,4.0%,x
Cc1cc(OCC(=O)Nc2ccc(N3CCCC3)cc2)cc(C)c1Cl,3.98µM*,u,3.3%
Nc1nc(-c2ccccc2)cs1,4.0%,-0.7%,x
O=C(CNC(=O)C1CCCCC1)OCC(=O)c1ccc(Br)cc1,x,x,-24.2%
O=C(Nc1nc(-c2ccncc2)cs1)C1c2ccccc2Oc2ccccc21,u,-9.5%,x
C#CCn1c(=NC(=O)c2ccc(Cl)s2)sc2cccc(OC)c21,u,4.9%,x
CCOc1ccc(NC(=O)c2ccc(CN3C(=O)C(C)=C(c4ccc(C)cc4)S3(=O)=O)cc2)cc1,-0.5%,-1.1%,x
SMILES,Cruzain noTriton,Cruzain Triton,Papain inh
O=C(O)CBr,-2.1%,-3.4%,x
O=C(CNC(=O)c1ccc(Cl)cc1Cl)OCc1nc2ccccc2s1,3.98µM*,7.94µM*,x
COc1cccc(NC(=O)CSc2nc3ccccc3cc2Cc2ccccc2)c1,u,1.5%,x
O=C(NCCc1nc2ccccc2n1CCCOc1ccc2ccccc2c1)C1CCCCC1,x,x,10µM*
CN1CCc2nc3sc(C(=O)c4ccc(F)cc4)c(N)c3cc2C1,-0.9%,-6.2%,x
COc1cccc(Cc2nc3ccccc3nc2SCC(=O)NCc2ccc(C)cc2)c1,u,2.4%,x
Cc1ccc2[nH]c(=O)c(CN(Cc3ccco3)Cc3nnnn3Cc3ccco3)cc2c1,x,x,-3.0%
c1ccc(-c2ccc(CN3C[C@@H]4C(c5ccccc5)C5(c6cccnc6)CC4(C5)[C@H]3c3ccccc3)cc2)cc1 (some centres undefined),-0.6%,-0.2%,x
CCOc1cccc(-c2nnc3sc(-c4cc(OC)c(OC)cc4OC)nn23)c1,0.1%,-3.9%,x
CC(C)(C)c1ccc(S(=O)(=O)c2cnc(SCC(=O)Nc3ccc(F)c(Cl)c3)[nH]c2=O)cc1,-2.6%,20µM*,2.82µM*
O=C(CNC(=O)C1CCCCC1)OCC(=O)c1ccc2c(c1)CCC2,x,x,-24.9%
Cc1ccc(S(=O)(=O)N(CC(=O)N=Nc2c(O)[nH]c3ccccc23)c2cccc(C)c2)cc1,-22.4%,-0.7%,x
O=C(Cn1ncc2c3ccccc3n(Cc3ccc(F)cc3)c2c1=O)NCCCN1CCCCC1,-7.7%,-2.2%,x
CC1(C)Oc2ccc(/C=C/C(=O)N3CCOCC3)c(O)c2C(N2CCOCC2)C1O (centres undefined),2.3%,-8.0%,x
CC(C)c1ccc(NC(=O)C(NS(=O)(=O)c2ccc3c(c2)CCC(=O)N3)c2ccccc2)cc1 (centres undefined),2.8%,0.1%,x
CCS(=O)(=O)c1cccc(C(=O)Nc2ccc(-c3nc4ccccc4s3)c(O)c2)c1,2.1%,-5.2%,x
O=C(O)c1c(Sc2ccccc2)c2cc(Cl)ccc2n1Cc1ccc(Cl)cc1,u,28.2µM*,28.2µM*

# Compound activity as filed in PubChem.
